# T1: USP38, Q8NB14
# T1 chain: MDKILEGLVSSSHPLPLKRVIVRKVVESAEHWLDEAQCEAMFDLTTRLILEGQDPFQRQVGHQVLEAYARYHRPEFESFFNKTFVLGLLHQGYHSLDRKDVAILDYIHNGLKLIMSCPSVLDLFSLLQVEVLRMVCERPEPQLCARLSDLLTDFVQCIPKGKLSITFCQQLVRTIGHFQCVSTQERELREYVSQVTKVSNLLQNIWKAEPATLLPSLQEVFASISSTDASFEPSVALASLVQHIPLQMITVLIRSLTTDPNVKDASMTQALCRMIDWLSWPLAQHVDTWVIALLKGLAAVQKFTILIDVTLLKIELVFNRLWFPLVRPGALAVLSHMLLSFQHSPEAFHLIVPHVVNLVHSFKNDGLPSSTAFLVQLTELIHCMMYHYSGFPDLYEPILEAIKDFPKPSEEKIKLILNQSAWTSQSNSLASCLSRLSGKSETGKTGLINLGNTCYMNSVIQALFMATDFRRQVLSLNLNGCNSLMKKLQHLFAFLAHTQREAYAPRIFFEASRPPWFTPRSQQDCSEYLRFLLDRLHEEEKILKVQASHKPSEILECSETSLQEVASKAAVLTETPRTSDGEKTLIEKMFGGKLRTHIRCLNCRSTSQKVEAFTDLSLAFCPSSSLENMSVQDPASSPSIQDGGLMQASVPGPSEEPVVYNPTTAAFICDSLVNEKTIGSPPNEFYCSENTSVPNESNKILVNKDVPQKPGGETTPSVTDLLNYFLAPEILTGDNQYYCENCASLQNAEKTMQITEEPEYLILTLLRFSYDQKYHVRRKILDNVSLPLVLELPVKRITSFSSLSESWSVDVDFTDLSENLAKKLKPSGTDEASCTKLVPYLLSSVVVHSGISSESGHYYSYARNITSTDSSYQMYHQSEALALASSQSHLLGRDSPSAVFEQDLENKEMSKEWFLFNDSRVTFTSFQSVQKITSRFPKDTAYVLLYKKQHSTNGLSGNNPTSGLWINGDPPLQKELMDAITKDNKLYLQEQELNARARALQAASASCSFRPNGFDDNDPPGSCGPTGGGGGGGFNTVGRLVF
# B1: usp_38_diff_out_13_133_52 (protein)
# chain: AEEEEELKRRKEEFDKLIAEARKAIKDAKAALAAGDLDAAWAAAGKAAGLLMKAREHRTEKLRDDPELYEEAKKKLDEVEKELNEVIDAIVAAERERFLA
# B2: usp_38_diff_out_13_133_62 (protein)
# chain: SAAEERRKEALKELEETEKKIEELLKKAKEALKEGKIEEAEKYVGEAAGLILKARSDLMAKTKDDPELRKEILKRLKELEKKLNELIDEVNEALKKKFLE
# B3: usp_38_diff_out_13_133_53 (protein)
# chain: AAAEARRARALALLEEAEARVEKLIKEAEKALKEGKIDEARKYVAEAAGTLLRTRDELFDLTADDPELRREVLRRLKELTKRLDKVIDKVEKAERERFLA
# B4: usp_38_diff_out_11_94_49 (protein)
# chain: DEEIETNLFLMRYQFSQIVDLALTIDRETAAKVLRLANEAMEILKSGGPLEEVNKKLEEIKKVFNEAAAKSKENTEKLTAEANALLEKAKEYAEKAIKLR
# B5: uchl1_89_7593 (protein)
# chain: EEARLAAARAKLREVLARTRAAVEAILARLGEPRPELVALLDAIFEAAEKAIADPAKAEEYVEKAEAAAREFVELAPEEFRSDFRMALGRLINRLLGYAA
# B6: uchl1_89_7588 (protein)
# chain: EEERRRAARERLERVLAATRARLEALLARLGEPDPALVAALEALFAAARRALEDPATAAEALAAAEAAARRLVELAPPEVRASVRLAVGRLVNRLRGYVA
# B7: uchl1_89_7590 (protein)
# chain: EEAKAKAARARLERVLAATEAALRRLLARLGAPDPALVAALDALLAAARAALADPATAAAHLAAAEAAARRLVELAPPEVRASVRLATGRLVNALRGYVA
# B8: usp_38_diff_out_13_43_65 (protein)
# chain: LREEAEKALAEADKALGEAYKLSQEIRDKIRESDPETAKKLVKLRKELDDAGNALADARVALELALHSGEGVEEAIAATRAAIAALKKKIAEAKKELAAL
# B9: usp_38_diff_out_13_133_51 (protein)
# chain: AAKEEALAAAQARFDALLADAQAAIDAAEAALAAGDLDAAWAAVGRAAGLLREAREHRTRELRDDPAAYAAAQARLDAVEKRLNAVIDRVAAAERARFLA
# B10: usp_38_diff_out_13_133_58 (protein)
# chain: SAAEERRKKALERLEEAEKKVEELLKKAEEALKEGKIEEASKYVGEAAGIIVKTRSDLMALTKDDPELRKEILKRLKELEKKLNELIDKVVEAEKKKFLA
# B11: usp_38_diff_out_13_133_54 (protein)
# chain: AAAEARREEARRLLEEAEKEIEKLLKEAEKALEEGNIDKAYEYVAKAAGLLLETRDRLFDLTRDDPELRREVLKRLKELEKKLNELIDKVEAAERERFLA
# B12: usp_38_diff_out_13_93_69 (protein)
# chain: EREERAEEIVERVERLGEELLKELEAAAADPSTTIEELLDLYSELVRRLVTATQAALAEARELGDEETVERILEISNETLLRLSELTTEALTAKAEAEAA
# B13: uchl1_89_7595 (protein)
# chain: AAERAAAARARLRRVLAATRAELDRLVARMGERDPELLAALEAFFAAAEAALADPSTAAAALAAAEAAAKRAVELAPERYRASFRLALGRLLNALRGYVA
# B14: uchl1_89_7594 (protein)
# chain: EEERLAAARAYLRRVLAETRARVEAILARLGRPDPALVAAAEAIFEAAELAIEEPERAEEYVARAEEAARQLVELAPPEYRADFRMALGRLINRLRGYAA
# B15: usp_38_diff_out_13_133_63 (protein)
# chain: SAAEERRAAARARLDAAVAEVERLLEEARRALEEGDVERAERYVGEAAGVLVRTRSELMALTRDDPELRREILRRLKELERRLEELIDEVEAARREAFLA
# B16: usp_38_diff_out_13_93_67 (protein)
# chain: DKEEEAKKLLEELKKFAEEKLKELEKLAKDPSVTIEELLEKYSELVSELITKHNEVKKKLDELGDEKTKKEATKITNEALLRMSEITTEALTRKQEEAEA
# B17: usp_38_diff_out_10_51_1 (protein)
# chain: SVEEAKKRIEELMKEVEEVFKTGSDGEILRKSLNALNELTEIAKEYPEVKEEVIEAMVRIVELTKPNPELYEDMTFAARFKAATVSDEVAEKVREKIAAL
# B18: usp_38_diff_out_13_133_50 (protein)
# chain: SMEEEEKKEALKKFEELIKEAREAIEKAKKALEEGDLDKAWEYLGKAAGLLMEARELRTRELRDDPELYKEAKKKLEEVEKELNEVIDKVVEAEEKAFLA
# B19: usp_38_diff_out_10_51_3 (protein)
# chain: SREEEAERLLEEMEELVEKIKTSDLKTATAYFYQLINLTARLEALDPSYAERALELLKEAAKELLEKGGDKEDIIFALRFKAAATGSKVLEKAAEYVEKL
# B20: usp_38_diff_out_13_133_59 (protein)
# chain: SAAEERRREAERRLAEAERRIRELLEKAKKALEEGDIDEAERYVGEAAGIILRTRSDLMALTRDDPELRRRILRRLKELEEELNELIDEVVEAEKKRFLA
# B21: usp_38_diff_out_13_43_66 (protein)
# chain: LEEEAEKVLKELDETLGEIYNLSLELRDKIRESDPETAKKLVEIKKRLDEVGNELADARRDLEIALISGEGLEEAIKKGKEKIEKAKKTIKEAKEELEKL
# B22: uchl1_89_7591 (protein)
# chain: EAERLERARAHLREVLARTRERVEAIIARLGEPDPALVAARERVFAAAERAIADPARAAEYVAEAEAAARELVALAPPEFRSDFRMALGRLINRLLGYAA
# B23: usp_38_diff_out_13_133_60 (protein)
# chain: SAAEERRAEARRRLEEAEERVKALLKEAKAALKAGKIDEARKKVGEAAGVIVDTRSDLMALTRDDPELRREILKRLKELEKELDKLIDEVVKAEEEAFLA
# B24: uchl1_89_7592 (protein)
# chain: DAARLAAARARLRRVLERTRARVEAIIARLGRPDPAMVAAAEAVFAAAERAIADPARAAEWVARAEAAARELVALAPPEYRSDFRMALGRLVNALLGYAA
# B25: usp_38_diff_out_13_133_56 (protein)
# chain: SMAEKKREEAKKLLEETKKKVEKLLEEAEKALKEGDVEKAWEKVGEAAGTLLKARDELTDLTEDDPELRKEVLKELKKLEEKLNKLIDKVEKALREEFLK
# B26: usp_38_diff_out_13_43_64 (protein)
# chain: LREKAEKALAEADAALGRAYAVSRELRDKMREVNPEDAKKLLKARKKLDEVGNALADARAALETAMILGEGVEEAIPKVQAAVAKLKAAIEEAEKLLKEV
# B27: usp_38_diff_out_13_133_61 (protein)
# chain: SAMEERRKEAREELEKAKKEIEELLKKAEEALKEGDIETAEKYVGEAAGLILDTRSDLMERTKDDPELRKEILKELKELEKKLNELIDKVVKAREEEFLK
# B28: uchl1_89_7596 (protein)
# chain: EEERRAAARARLRRVLAATRAKLEELIARMGERDPELLAELEAFFAAAEAALEDPETAEAALAAAEEHAVRAVELAPEEYRASFRLALGRLLNALLGYVA
# B29: usp_38_diff_out_13_133_55 (protein)
# chain: AAAEAARAEAEALLAETEKRVEELLKKAKEALKAGDVETAEKYVGEAAGTLLEARDRLSDLTADDPELRREVLKRLKELEEKLNELIDEVEKALREEFLK
# B30: usp_38_diff_out_13_133_57 (protein)
# chain: SAAEERRAEARARLAETEAEVEKLLKEAKAALKAGDIDEAEKKVGEAAGLILEARSDLFALTRDDPELRREIRRRLKELEKELDKLIDEVVEARKKEFLA
# B31: uchl1_89_7589 (protein)
# chain: AAAREAAARARLEAVLAKTRAELERLLARLGAPDPEMVAALEALFDAARRALADPETAEAALAETEAAARRLVELAPEEVRASVRLAVGRLVIALEGYRA
# B32: usp_38_diff_out_10_51_2 (protein)
# chain: SVEEAREEIEELLEEVEEVFKTGSLDEQLRAGLNALNRLREIALEYPEVEEEVIEAMVRIVELAKPNPELYEDMKFAARFKAATVNDEVAERVRERIDAL
# Tests used:
# [1] = biological target: T1, USP38, Q8NB14; test: median log2 fold change of GCK-ALFA target abundance (FLAG IP / Myc IP barcode read proportion) (log2 ratio); each designed protein is fused to an ALFA-tag nanobody in HEK293 cells to bring the named protein to FLAG-tagged glucokinase (GCK); Myc marks an untargeted standard; higher = target protein stabilised (more abundant); settings: target protein: 3xFLAG-MCP-GCK-ALFA reporter; HEK293 landing pad (RPLP)
# How it was run: (§1)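 Binders fused to an ALFA nanobody were recombined as a library into HEK293 landing-pad cells, which were induced with 2 μg mL^−1 doxycycline and then transfected to express a FLAG-tagged target and a Myc-tagged standard. After 48 h, circular RNA barcodes recovered by anti-FLAG and anti-Myc immunoprecipitation of lysates were reverse transcribed, amplified and sequenced. Each binder's target abundance is the median log2 ratio of FLAG to Myc barcode read proportions, from barcodes present at ≥10^−7 in both replicates, binders carrying ≥3 barcodes per replicate, a 10^−6 pseudocount and pooled replicates.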
# [2] = biological target: UCHL1, P09936; test: as above; settings: target protein: 3xFLAG-MCP-GCK-ALFA reporter; HEK293 landing pad (RPLP)
# How it was run: as §1
# UCHL1, P09936, sequence (P09936 whole entry, looked up): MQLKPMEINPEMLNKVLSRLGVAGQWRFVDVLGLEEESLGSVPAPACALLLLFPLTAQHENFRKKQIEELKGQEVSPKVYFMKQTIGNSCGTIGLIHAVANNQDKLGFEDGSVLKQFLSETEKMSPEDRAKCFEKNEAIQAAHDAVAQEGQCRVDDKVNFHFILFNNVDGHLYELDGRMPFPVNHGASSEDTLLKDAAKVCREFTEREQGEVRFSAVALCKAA
Binder,median log2 fold change [1],median log2 fold change [2]
B1,0.302,
B2,0.147,
B3,0.000412,
B4,0.33,
B5,,0.0394
B6,,-0.164
B7,,-0.00562
B8,0.148,
B9,0.142,
B10,0.217,
B11,-0.102,
B12,-0.38,
B13,,-0.1
B14,,0.173
B15,0.0626,
B16,0.158,

Binder,median log2 fold change [1],median log2 fold change [2]
B17,0.235,
B18,0.322,
B19,0.18,
B20,0.136,
B21,0.341,
B22,,0.0711
B23,-0.0799,
B24,,-0.157
B25,-0.0894,
B26,-0.253,
B27,0.145,
B28,,-0.537
B29,0.299,
B30,0.0932,
B31,,0.16
B32,0.0864,
